Where “and” joins values, the source holds several entries; their conditions need not be identical. Identical values can stand only once. About 79,000 compounds went through this panel and 15% of them were active in at least one assay; those are over-represented in the sample as a whole. The source holds several records for some structures; these can differ, active in one and inactive in another. Calls of active or inactive are those of the source. Cut-off read from the data, not from the text of the source: active = growth inhibition above about 70%; inactive = the rest.
Key:
[1] = NCI Yeast Anticancer Drug Screen. Data for the rad50 strain (AID 155);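 note: 0% = growth of vehicle-only cultures of the same strain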; details: S. cerevisiae rad50 strain growth inhibition, stronger effect = higher value
In short: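 Growth of the mutant yeast was measured after compound exposure and referenced to vehicle-treated cultures.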

[2] = NCI Yeast Anticancer Drug Screen. Data for the mec2-1 strain (AID 157); details: S. cerevisiae mec2-1 strain, stronger effect = higher value
In short: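 Each compound was tested on mec2-1 yeast, a strain altered in DNA damage repair or cell cycle control. Growth inhibition is reported relative to vehicle.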

[3] = NCI Yeast Anticancer Drug Screen. Data for the sgs1 mgt1 strain (AID 161);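 note: 0% = growth of cultures given vehicle only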; details: S. cerevisiae sgs1 mgt1 strain, stronger effect = higher value
In short: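 Inhibition of yeast growth, normalised to vehicle-treated controls, is reported for a strain bearing genetic alterations in DNA damage repair.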

[4] = NCI Yeast Anticancer Drug Screen. Data for the cln2 rad14 strain (AID 165);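 note: 0% = growth equal to vehicle treated cultures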; details: S. cerevisiae cln2 rad14 strain, stronger effect = higher value
In short: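 Test compounds were added to cln2 rad14 yeast cultures; inhibition of growth was then determined by comparison with vehicle treatment.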

[5] = NCI Yeast Anticancer Drug Screen. Data for the bub3 strain (AID 167); details: S. cerevisiae bub3 mutant strain, stronger effect = higher value
In short: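 Whole-cell yeast assay. The mutant strain was incubated with compounds, and growth inhibition was determined by comparison with vehicle-treated cells.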

[6] = NCI Yeast Anticancer Drug Screen. Data for the mlh1 rad18 strain (AID 175); details: S. cerevisiae mlh1 rad18 strain growth inhibition, stronger effect = higher value
In short: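 Inhibition values reflect reduced growth of mutant yeast versus vehicle-treated controls following compound exposure; the mutations affect DNA damage repair.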

[7] = at 5.0 µM (retest, dose inferred, filed as 0.5)
[8] = at 50.0 µM (retest, dose inferred, filed as 5.0)

| Compound | growth inhibition [1, 7] | growth inhibition [1, 8] | growth inhibition ([1]; at 50.0 µM) | growth inhibition [2, 7] | growth inhibition [2, 8] | growth inhibition ([2]; at 50.0 µM) | growth inhibition [3, 7] | growth inhibition [3, 8] | growth inhibition ([3]; at 50.0 µM) | growth inhibition [4, 7] | growth inhibition [4, 8] | growth inhibition ([4]; at 50.0 µM) | growth inhibition [5, 7] | growth inhibition [5, 8] | growth inhibition ([5]; at 50.0 µM) | growth inhibition [6, 7] | growth inhibition [6, 8] | growth inhibition ([6]; at 50.0 µM) |
| --- | --- | --- | --- | --- | --- | --- | --- | --- | --- | --- | --- | --- | --- | --- | --- | --- | --- | --- |
| Cc1c(OCc2cccc3ccccc23)ccc2c(=O)cc(SCCN3CCOCC3)oc12 | 10% (inactive) | 25% (inactive) | 65.7% (inactive) | -1% (inactive) | 13% (inactive) | 30.2% (inactive) | 6% (inactive) | 49% (inactive) | 83% (active) | 5% (inactive) | 37% (inactive) | 25.1% (inactive) | 7% (inactive) | 47% (inactive) | 13.6% (inactive) | 7% (inactive) | 35% (inactive) | 73.3% (active) |
| Clc1ccc(/C=C/c2ccccn2)c(Cl)c1 | 3% (inactive) | 43% (inactive) | -14.9% (inactive) and 12.1% (inactive) | -3% (inactive) | 12% (inactive) | 6.2% (inactive) and 3.7% (inactive) | -2% (inactive) | 5% (inactive) | -23.1% (inactive) and 58% (inactive) | -6% (inactive) | -4% (inactive) | -0.55% (inactive) and 20.8% (inactive) | 51% (inactive) | 10% (inactive) | -9.75% (inactive) and 4% (inactive) | 1% (inactive) | 11% (inactive) | -47.5% (inactive) and 31% (inactive) |
| O=C(O)CCN1c2ccccc2Sc2ccccc21 | 1% (inactive) and -19% (inactive) | 31% (inactive) and 27% (inactive) | 35% (inactive) and 69.4% (inactive) | -22% (inactive) and -12% (inactive) | 40% (inactive) and 48% (inactive) | 13.3% (inactive) and 52% (inactive) | -5% (inactive) and -16% (inactive) | 46% (inactive) and 41% (inactive) | 27.9% (inactive) and 69.6% (inactive) | -8% (inactive) and 13% (inactive) | 58% (inactive) and 52% (inactive) | 84.3% (active) and 54.4% (inactive) | -15% (inactive) and -16% (inactive) | 51% (inactive) and 48% (inactive) | 64.9% (inactive) and 39.2% (inactive) | -7% (inactive) and -39% (inactive) | 56% (inactive) and 35% (inactive) | 42.5% (inactive) and 54.9% (inactive) |
| O=C(Nc1ccc(Cl)cc1)c1ccccc1O | 2% (inactive) | 8% (inactive) | 92.6% (active) and 4.9% (inactive) | 2% (inactive) | 11% (inactive) | 94.7% (active) and -13.8% (inactive) | 1% (inactive) | 33% (inactive) | 89% (active) and -5.25% (inactive) | 3% (inactive) | 6% (inactive) | 85.2% (active) and -12.8% (inactive) | 8% (inactive) | 13% (inactive) | 90.8% (active) and 3.8% (inactive) | 4% (inactive) | 9% (inactive) | 97.2% (active) and -0.55% (inactive) |
| CCCC1CCC(=C2C(=O)CCC2=O)O1 (configuration not stated) | 6% (inactive) | 21% (inactive) | -4.75% (inactive) and 90.7% (active) | 2% (inactive) | 19% (inactive) | -8.75% (inactive) and 92.2% (active) | 9% (inactive) | 26% (inactive) | -5.55% (inactive) and 92.7% (active) | -2% (inactive) | 8% (inactive) | 0.65% (inactive) and 91.2% (active) | 8% (inactive) | 9% (inactive) | 2.55% (inactive) and 91% (active) | 15% (inactive) | 35% (inactive) | -13.1% (inactive) and 90.8% (active) |
| CC(=O)c1ccc2ccc3ccc(O)cc3c2c1 | 1% (inactive) | 97% (active) | 88.5% (active) | 11% (inactive) | 97% (active) | 80.5% (active) | 2% (inactive) | 96% (active) | 82.2% (active) | -5% (inactive) | 97% (active) | 72.8% (active) | -27% (inactive) | 98% (active) | 90.2% (active) | 6% (inactive) | 97% (active) | 89.2% (active) |
| CN1CCN(CCCN2c3ccccc3Sc3ccc(C(F)(F)F)cc32)CC1 | -13% (inactive) and -1% (inactive) | 98% (active) and 94% (active) | 98.8% (active) and 83.9% (active) | -9% (inactive) and -29% (inactive) | 98% (active) and 70% (active) | 99.2% (active) and 83.9% (active) | -7% (inactive) and 0% (inactive) | 95% (active) and 73% (active) | 99.2% (active) and 84.9% (active) | -31% (inactive) and 3% (inactive) | 84% (active) and 78% (active) | 98% (active) and 84.7% (active) | -13% (inactive) and -27% (inactive) | 98% (active) and 95% (active) | 99.2% (active) and 86.2% (active) | -8% (inactive) and -9% (inactive) | 99% (active) and 96% (active) | 99.6% (active) |
| CC(NC(=O)/C(C#N)=C/c1ccc2[nH]ccc2c1)c1ccccc1 (configuration not stated) | 0% (inactive) | 94% (active) | 86.2% (active) | 1% (inactive) | 95% (active) | 90% (active) | 16% (inactive) | 93% (active) | 88.8% (active) | 7% (inactive) | 91% (active) | 86.5% (active) | 3% (inactive) | 94% (active) | 86.2% (active) | -5% (inactive) | 96% (active) | 86.3% (active) |
| CC(=O)OC1COC(n2c(N)c(C#N)c(-c3ccccc3)c(C#N)c2=S)C(OC(C)=O)C1OC(C)=O (configuration not stated) | -10% (inactive) and 1% (inactive) | 3% (inactive) and 74% (active) | 25.8% (inactive) and 46% (inactive) | -12% (inactive) and 1% (inactive) | 3% (inactive) and 57% (inactive) | 16.4% (inactive) and 40.7% (inactive) | -7% (inactive) and 2% (inactive) | 16% (inactive) and 48% (inactive) | 73.2% (active) and 65% (inactive) | -18% (inactive) and 1% (inactive) | -17% (inactive) and 61% (inactive) | -6.15% (inactive) and 14.3% (inactive) | -11% (inactive) and 4% (inactive) | -33% (inactive) and 79% (active) | 35.7% (inactive) and 4.05% (inactive) | -7% (inactive) and -2% (inactive) | 8% (inactive) and 73% (active) | 62.9% (inactive) and 56.9% (inactive) |
| CCCCCCC(C)CC(CCCCCC)NCCOC(=O)c1ccc([N+](=O)[O-])cc1 (configuration not stated) | 34% (inactive) and 18% (inactive) | 98% (active) and 97% (active) | 98.8% (active) and 99.2% (active) | 40% (inactive) and 22% (inactive) | 99% (active) | 99.3% (active) and 99.5% (active) | 80% (active) and 42% (inactive) | 99% (active) | 99.2% (active) and 99.5% (active) | 14% (inactive) and 2% (inactive) | 98% (active) | 98.5% (active) and 99.1% (active) | 19% (inactive) and 6% (inactive) | 99% (active) and 98% (active) | 98.7% (active) and 99.3% (active) | 72% (active) and 68% (inactive) | 99% (active) and 98% (active) | 99% (active) and 99.5% (active) |
| CC(=O)c1ccc(N)cc1 | 35% (inactive) | 73% (active) | 7.3% (inactive) | 50% (inactive) | 100% (active) | 15.3% (inactive) | 7% (inactive) | 52% (inactive) | 26.8% (inactive) | 12% (inactive) | 39% (inactive) | -1.3% (inactive) | 30% (inactive) | 99% (active) | -2.8% (inactive) | 62% (inactive) | 96% (active) | 20.1% (inactive) |
| Cc1cc2c(C(C)C)c(O)c(O)c(C=Nc3ccccc3S)c2c(O)c1-c1c(C)cc2c(C(C)C)c(O)c(O)c(C=Nc3ccccc3S)c2c1O | -3% (inactive) | 53% (inactive) | 36.2% (inactive) | -12% (inactive) | 28% (inactive) | 55% (inactive) | -4% (inactive) | 4% (inactive) | 57.3% (inactive) | -9% (inactive) | 16% (inactive) | 44.6% (inactive) | -8% (inactive) | 45% (inactive) | 39.5% (inactive) | -5% (inactive) | 66% (inactive) | 53.5% (inactive) |
| CCC[CH2][Sn]1([CH2]CCC)[O]N=C(c2ccccc2)C(c2ccccc2)[O]1 (configuration not stated) | 19% (inactive) | 19% (inactive) | 88.4% (active) | 20% (inactive) | 20% (inactive) | 87.8% (active) | -1% (inactive) | -1% (inactive) | 89.4% (active) | 8% (inactive) | 8% (inactive) | 79.7% (active) | 12% (inactive) | 12% (inactive) | 78.8% (active) | 12% (inactive) | 12% (inactive) | 79.9% (active) |
| Cc1ccc(CC(=O)c2c(C)[nH]c3ccccc23)cc1C | 10% (inactive) | 11% (inactive) | 95.7% (active) | 7% (inactive) | 24% (inactive) | 96.2% (active) | 11% (inactive) | 11% (inactive) | 98.5% (active) | 40% (inactive) | 44% (inactive) | 93.5% (active) | 0% (inactive) | 4% (inactive) | 92.5% (active) | 20% (inactive) | 8% (inactive) | 97% (active) |

— PubChem BioAssay (NCI)
